Measurements reported in the antibiotic and cytotoxicity screens of Wong et al. (2023).
Hit rate of the full screen: of about 39,000 compounds, about 3,300 (8.5%) were called active. The entries come from a sample that favours actives as a whole.

These compounds were tested on HepG2 (assay: cytotoxicity call (relative viability < 0.9)). Conditions: 10 µM.

| SMILES | cytotoxicity call |
| --- | --- |
| O/N=C/c1ccccc1C(F)(F)F | active |
| C=CC[C@H](CC(=O)N[C@@H](CO)Cc1ccccc1)C(=O)N[C@@H](COC(=O)[C@@H](CC=C)Cc1ccc(F)cc1)Cc1c[nH]c2ccccc12 | inactive |
| O=C(C[C@@H]1CC[C@@H](NC(=O)CN2CCOCC2)[C@H](CO)O1)NCCc1ccccc1 | inactive |
| C[C@@H]1CCCCO[C@H](CN(C)CC2CCCCC2)[C@H](C)CN([C@@H](C)CO)C(=O)c2cc(NC(=O)Nc3ccccc3)ccc2O1 | active |
| CCOC(=O)[C@H]1C/C=C/C[C@H](C(=O)OCC)C(=O)O[C@H]2[C@@H](OC)O[C@H](CO)[C@@H](OC(=O)Nc3ccc(OC)cc3)[C@@H]2OC1=O | inactive |
| Cc1noc(C)c1NC(=O)Nc1ccc2c(c1)C(=O)N([C@H](C)CO)C[C@H](C)[C@H](CN(C)S(C)(=O)=O)O2 | inactive |
| Cc1ccccc1/C=C(\C#N)c1nc(-c2ccccc2)cs1 | active |
| NC(=O)Cn1nnc(-c2ccccc2)n1 | inactive |
| Cc1noc(C)c1NC(=O)N(C)C[C@H]1OCCCC[C@H](C)Oc2ccc(NS(=O)(=O)c3cccs3)cc2C(=O)N([C@H](C)CO)C[C@@H]1C | inactive |
| C[C@H]1CN([C@@H](C)CO)C(=O)c2cccc(NS(C)(=O)=O)c2O[C@@H]1CN(C)C(=O)Nc1ccccc1 | inactive |
| CCC(=O)Nc1ccc2c(c1)OC[C@@H](C)N(S(=O)(=O)c1cn(C)cn1)C[C@@H](C)[C@H](OC)CN(C)C2=O | inactive |
| Cc1ccccc1S(=O)(=O)N1C[C@@H](O)COC[C@@H]2O[C@H](CC(=O)N3CCC(Cc4ccccc4)CC3)CC[C@H]21 | inactive |
| COCC#Cc1cnc2c(c1)C(=O)N([C@H](C)CO)C[C@H](C)[C@H](CN(C)C(=O)CN1CCOCC1)O2 | inactive |
| CN1CCN(C(=O)C[C@@H]2CC[C@@H]3[C@H](COC[C@H](O)CN3C(=O)Nc3cc(Cl)cc(Cl)c3)O2)CC1 | inactive |
| C[C@H]1CN([C@@H](C)CO)C(=O)c2cc(C#Cc3cccnc3)cnc2O[C@@H]1CN(C)Cc1ccc(F)cc1 | inactive |
| CCC(=O)N[C@@H]1C=C[C@@H](CC(=O)OC)O[C@@H]1CO | inactive |
| C[C@H](CO)N1C[C@H](C)[C@@H](CN(C)S(=O)(=O)c2ccc(Cl)cc2)OCCCC[C@H](C)Oc2ccc(NS(=O)(=O)c3ccc(Cl)cc3)cc2C1=O | inactive |
| C[C@H]1CN([C@@H](C)CO)C(=O)c2cc(NC(=O)Nc3cccc4ccccc34)ccc2O[C@H]1CN(C)Cc1ccc(C(=O)Nc2ccccc2N)cc1 | inactive |
| Cc1noc(C)c1S(=O)(=O)Nc1ccc2c(c1)C(=O)N([C@@H](C)CO)C[C@@H](C)[C@H](CN(C)S(=O)(=O)c1ccc(Cl)cc1)O2 | inactive |
| C[C@@H]1CN([C@@H](C)CO)C(=O)Cc2cc(NC(=O)CCCCCC(=O)Nc3ccccc3N)ccc2O[C@@H]1CN(C)Cc1ccc(-c2ccccc2)cc1 | active |
| Cc1noc(C)c1S(=O)(=O)Nc1ccc2c(c1)C(=O)N([C@@H](C)CO)C[C@@H](C)[C@H](CN(C)C(=O)Nc1ccccc1)OCCCC[C@@H](C)O2 | inactive |
| C[C@@H]1CCCCO[C@H](CN(C)Cc2ccc(C(F)(F)F)cc2)[C@H](C)CN([C@@H](C)CO)C(=O)c2cc(NC(=O)C3CCCCC3)ccc2O1 | active |

| SMILES | cytotoxicity call |
| --- | --- |
| COCC(=O)Nc1ccc2c(c1)OC[C@H](C)N(C(=O)Cc1cccnc1)C[C@H](C)[C@@H](OC)CN(C)C2=O | inactive |
| O=C(C[C@H]1CC[C@H]2[C@@H](COC[C@@H](O)CN2S(=O)(=O)c2ccc(F)cc2)O1)N[C@@H]1CCN(Cc2ccccc2)C1 | inactive |
| O/N=C/c1c(Cl)cccc1Cl | inactive |
| Cc1ccc(S(=O)(=O)Nc2ccc3c(c2)C(=O)N([C@@H](C)CO)C[C@H](C)[C@@H](CN(C)C(=O)C2CCCCC2)OCCCC[C@H](C)O3)cc1 | inactive |
| C[C@@H]1CN([C@@H](C)CO)C(=O)c2cc(NC(=O)Nc3cccc4ccccc34)ccc2O[C@H]1CN(C)Cc1ccccc1 | inactive |
| CSc1scc(-c2cc(Cl)cc(Cl)c2)c1C#N | inactive |
| COc1ccc(-c2cnc3c(c2)C(=O)N([C@@H](C)CO)C[C@@H](C)[C@H](CN(C)S(=O)(=O)c2ccc(OC)cc2)O3)cc1 | inactive |
| C[C@@H]1CN([C@@H](C)CO)C(=O)c2cc(NC(=O)Nc3ccc(F)cc3)ccc2O[C@@H](C)CCCCO[C@H]1CN(C)C(=O)CCCN(C)C | inactive |
| C[C@H](CO)N1C[C@H](C)[C@H](CN(C)S(=O)(=O)c2ccc3ccccc3c2)OCc2cn(nn2)CCCC1=O | inactive |
| COc1ccc2c3c([nH]c2c1)[C@@H](CO)N(C[C@]13CCN(CC1)C(=O)CN(C)C)S(=O)(=O)C | inactive |
| CCCC#Cc1ccc2c(c1)O[C@@H](CN(C)S(=O)(=O)c1cccc(OC)c1)[C@@H](C)CN([C@@H](C)CO)S2(=O)=O | inactive |
| C[C@@H]1CN([C@@H](C)CO)C(=O)Cc2cc(NS(=O)(=O)c3ccc(Cl)cc3)ccc2O[C@H]1CN(C)Cc1ccc(-c2ccccc2)cc1 | active |
| COc1ccc(S(=O)(=O)Nc2ccc3c(c2)CC(=O)N([C@H](C)CO)C[C@H](C)[C@H](CN(C)Cc2ccc(Oc4ccccc4)cc2)O3)cc1 | active |
| C[C@@H]1CCCCO[C@@H](CN(C)S(=O)(=O)c2ccc(F)cc2)[C@H](C)CN([C@@H](C)CO)C(=O)c2cc(NC(=O)NC3CCCCC3)ccc2O1 | inactive |
| C[C@@H]1CN([C@@H](C)CO)C(=O)c2c(c3ccccc3n2C)-c2ccccc2CO[C@@H]1CN(C)C(=O)c1cc(Cl)cc(Cl)c1 | active |
| O=C(C[C@H]1C=C[C@H](NC(=O)C2CC2)[C@@H](CO)O1)NCCCN1CCOCC1 | inactive |
| C[C@@H]1CCCCO[C@@H](CN(C)S(=O)(=O)c2ccc(Cl)cc2)[C@@H](C)CN([C@@H](C)CO)C(=O)c2cc(NS(=O)(=O)c3ccc(Cl)cc3)ccc2O1 | inactive |
| NCCCn1c2c(c3ccccc31)CCCC2 | active |
| O=C(C[C@H]1CC[C@H]2[C@@H](COC[C@@H](O)CN2C(=O)Nc2ccc(Cl)c(Cl)c2)O1)NCc1ccc(Cl)c(Cl)c1 | active |
| COc1ccc(S(=O)(=O)N2C[C@H](O)COC[C@H]3O[C@H](CC(=O)NCc4ccc(Cl)c(Cl)c4)CC[C@@H]32)cc1 | inactive |
| C[C@@H]1CN([C@@H](C)CO)C(=O)c2cc(NS(=O)(=O)c3ccc(Cl)cc3)ccc2O[C@@H]1CN(C)Cc1ccc(C(=O)Nc2ccccc2N)cc1 | active |
| C[C@@H]1CN([C@H](C)CO)C(=O)Cc2cc(NS(=O)(=O)c3ccccc3)ccc2O[C@@H]1CN(C)S(=O)(=O)c1cccs1 | inactive |

| SMILES | cytotoxicity call |
| --- | --- |
| C[C@H](CO)N1C[C@H](C)[C@H](CN(C)S(C)(=O)=O)Oc2ccc(NC(=O)Cc3ccccc3)cc2C1=O | inactive |
| CN1C(=O)c2cc(NC(=O)C3CCCC3)ccc2OC[C@H]2O[C@H](CC(=O)NCCc3ccncc3)CC[C@@H]21 | inactive |
| C[C@@H]1CN([C@H](C)CO)C(=O)Cc2cc(NC(=O)Nc3ccc(F)cc3)ccc2O[C@@H]1CN(C)Cc1ccc(Cl)c(Cl)c1 | active |
| CO[C@H]1C[C@@H](C[C@@H](C)[C@H]2CC(=O)[C@H](C)/C=C(\C)[C@@H](O)[C@H](OC)C(=O)[C@H](C)C[C@H](C)/C=C/C=C\C=C(C)[C@H](OC)C[C@@H]3CC[C@@H](C)[C@@](O)(O3)C(=O)C(=O)N3CCCC[C@H]3C(=O)O2)CC[C@H]1OC(=O)C(C)(CO)CO | active |
| C[C@@H]1CN([C@@H](C)CO)C(=O)c2cc(NS(=O)(=O)c3ccccc3)ccc2O[C@@H](C)CCCCO[C@H]1CN(C)Cc1ccc(C(F)(F)F)cc1 | inactive |
| C[C@H](CO)N1C[C@H](C)[C@H](CN(C)Cc2ccc(Cl)c(Cl)c2)Oc2ccc(NC(=O)CCCCCC(=O)Nc3ccccc3N)cc2CC1=O | inactive |
| CCn1c(=O)cc(N2CCC(C)CC2)[nH]c1=O | inactive |
| CN1CCN(C(=O)C[C@H]2CC[C@H]3[C@H](COc4ccc(NC(=O)C5CCOCC5)cc4C(=O)N3C)O2)CC1 | inactive |
| c1ccc(CN(CC2=NCCN2)c2ccccc2)cc1 | inactive |
| Cc1nc(CSCc2ccc(Cl)cc2Cl)cs1 | inactive |
| CC(C)CC#Cc1ccc2c(c1)O[C@H](CN(C)C(=O)C1CCOCC1)[C@@H](C)CN([C@@H](C)CO)S2(=O)=O | inactive |
| Cc1ccc(S(=O)(=O)N(C)C[C@@H]2OCCCC[C@@H](C)Oc3ccc(NC(=O)NC4CCCCC4)cc3C(=O)N([C@H](C)CO)C[C@H]2C)cc1 | active |
| COc1ccc(S(=O)(=O)N(C)C[C@H]2Oc3ccc(NC(=O)CCC(F)(F)F)cc3CC(=O)N([C@H](C)CO)C[C@@H]2C)cc1 | inactive |
| Cc1ccnc(-n2c(C)ccc2C)c1 | inactive |
| Cc1cc(C(=O)O)sc1[C@@H](N)C(=O)O | inactive |
| C[C@H](CO)N1C[C@H](C)[C@@H](CN(C)S(=O)(=O)c2ccccc2)OCCCC[C@H](C)Oc2ccc(NC(=O)Nc3ccc(C(F)(F)F)cc3)cc2C1=O | inactive |
| C[C@H]1CN([C@@H](C)CO)C(=O)c2cccc(NC(=O)Nc3ccccc3)c2O[C@H]1CN(C)Cc1ccc(-c2ccccc2)cc1 | inactive |
| COc1ccc(CN(C)C[C@@H]2Oc3ccc(NC(=O)CCCN(C)C)cc3C(=O)N([C@@H](C)CO)C[C@H]2C)cc1 | inactive |
| CCC[C@@H](O)C#Cc1cnc2c(c1)C(=O)N([C@H](C)CO)C[C@H](C)[C@H](CN(C)S(=O)(=O)c1ccccc1)O2 | inactive |
| C[C@H](N)CCC(=O)NCS(=O)(=O)O | inactive |
